Laboratory results as given in PubChem BioAssay (NCATS).
Results filed as inconclusive are left out. Active and inactive are the calls of the source. Calls follow the shape of the dose curve; as a rule, active = well fitted curve in the direction sought with a large enough effect; inconclusive = small, poorly fitted or top-dose-only effect, or another doubt; inactive = no such curve, though single readings can be large; an effect the other way counts as inactive or inconclusive.

Key:
[1] = KB-8-5-11 Cancer Cell Toxicity qHTS against the NCATS CANVASS Library (AID 1347364)
Method in brief: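 Luminescent ATP signal (CellTiter-Glo, 10 min at room temperature) measured cell survival of KB-8-5-11 after 72 hr compound treatment. For confirmation, the cells were also grown with 1uM tariquidar.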

[2] = qHTS for ATAD5 Agonist screened against the NCATS CANVASS Library (AID 1347367)
Method in brief: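 HEK293T cells stably carrying an ATAD5-controlled luciferase reporter (2000 cells/well) attached for 5 hr, then received compounds in an 11-point series for 16hr at 37C. Luminescence was read after a 30 min room-temperature reagent step.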

[3] = MCF7 Cancer Cell Toxicity qHTS against the NCATS CANVASS Library (AID 1347369)
Method in brief: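 MCF7, 500 cells/well; cpds 11-pt qHTS; 72 hr, 37C/5% CO2; CellTiterGlo ATP luminescence.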

[4] = J3T Cancer Cell Toxicity qHTS against the NCATS CANVASS Library (AID 1347371)
Method in brief: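 ATP-based cytotoxicity in canine J3T cells: 72 hr exposure at 37C, 11-point titration, CellTiterGlo luminescent detection.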

[5] = molecular target: Nuclear receptor subfamily 1 group I member 3 (Homo sapiens) (UniProt Q14994); test: qHTS for Constitutive Androstane Receptor (CAR) Antagonist screened against the NCATS CANVASS Library (AID 1347372)
Method in brief: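 Antagonist mode: compound added alongside 50 nM CITCO to HepG2-hCAR-CYP2B6 reporter cells, 24hr at 37C. Viability by CellTiter-Fluor fluorescence, then CAR-driven luciferase by ONE-Glo luminescence.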

[6] = molecular target: Nuclear receptor subfamily 1 group I member 3 (Homo sapiens) (UniProt Q14994); test: qHTS for Constitutive Androstane Receptor (CAR) Agonist screened against the NCATS CANVASS Library (AID 1347373)
Method in brief: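 In an 11-point concentration series, compounds were incubated 24hr with HepG2 cells carrying hCAR and a CYP2B6-2.2kb reporter, with PK11195 at 1.5uM final. A CellTiter-Fluor viability read preceded the ONE-Glo luminescence read.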

[7] = qHTS for Hypoxia signaling pathway (HIF-1) antagonists against the NCATS CANVASS Library (AID 1347374)
Method in brief: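 Beta-lactamase reporter under HRE control in ME-180 cells; CoCl2 stimulus (60 uM solution as added), compounds 11-pt qHTS, 17 h 37C. CCF4 dye 2 h RT, 460/530 nm emission. CellTiter-Glo viability in same wells.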

[8] = qHTS for Hypoxia signaling pathway (HIF-1) agonists against the NCATS CANVASS Library (AID 1347375)
Method in brief: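 An HRE-beta-lactamase ME-180 line is exposed for 17 h to an 11-point compound series, then read by CCF4-AM FRET. Cytotoxicity is measured in parallel in the same wells with CellTiter-Glo, and autofluorescence is checked separately.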

[9] = 10-beta competent E. coli microbial cell viability qHTS against the NCATS CANVASS Library (AID 1347376)
Method in brief: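 Overnight 37C exposure of 10-beta E. coli (0.2 OD) to an 11-point concentration series; ATP-based luminescence after 20 min room-temperature reagent incubation; daunomycin as control.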

[10] = qHTS for H2AX Agonists against the NCATS CANVASS Library (AID 1347378)
Method in brief: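 CHO-K1 cells were plated overnight at 37C, then exposed to compounds (concentration series, 0.76% DMSO final) for 3 hr at 37C. Lysates received Eu-cryptate anti-pH2AX (S139) and d2 anti-H2AX antibodies; after 24 hr at room temperature, TR-FRET 665/620 nm ratio was read.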

[11] = qHTS for Inflammasome Signaling Inhibitors: IL-1-beta AlphaLISA screen against the NCATS CANVASS Library (AID 1347379)
Method in brief: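 THP-1, 1 hr compound pre-incubation, then LPS 250 ng/mL + ATP 1.25 mM (final); 16 hr total with compound; IL-1B AlphaLISA, ex 680/em 615 nm; 11-point qHTS, up to 57.5 uM final.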

[12] = qHTS for Antimalaria activity screened against the NCATS CANVASS Library (AID 1347380)
Method in brief: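 Measures proliferation or cytotoxicity against Dd2 blood stages in 72 h cultures, 11-point qHTS dosing, with SYBR Green fluorescence as read-out; dihydroartemisinin titration served as control.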

[13] = Inflammasome Signaling qHTS Counterscreen: IL-1-beta AlphaLISA counterscreen against the NCATS CANVASS Library (AID 1347381)
Method in brief: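 Here, no cellular stimulation occurs; compounds in an 11-point series meet 4 pg purified IL-1-beta directly. Bead-based AlphaLISA detection follows (1 h acceptor/antibody, then 30 min donor, dark, room temperature), with excitation at 680 nm.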

[14] = Cytotoxicity qHTS for assessment of Hepg2 cells membrane integrity screened against the NCATS CANVASS Library (AID 1347387)
Method in brief: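 Membrane damage in HepG2 monolayers was estimated from released LDH, measured with CytoTox-ONE (ex 560/em 590 nm), after 5 hr treatment across 0.59 nM - 46 uM final.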

[15] = Secretion counterscreen for inhibitors of the SERCaMP assay screened against the NCATS CANVASS Library (AID 1347390)
Method in brief: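 SH-SY5Y cells expressing constitutively secreted GLuc, 1000 cells/well, attached 4 h at 37C, then exposed to compounds (0.001 - 77 uM, 11-pnt series) for 20 h. Coelenterazine added; luminescence read to flag secretory-pathway interferers.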

[16] = qHTS for activators of Nrf2/ARE signaling pathway screened against the NCATS CANVASS Library (AID 1347391)
Method in brief: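 Activation of Nrf2/ARE was scored in ARE-bla HepG2 cells after 16 h compound exposure using CCF4 beta-lactamase fluorescence ratio readings.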

[17] = qHTS for activators of dead-cell proteases activity screened against the NCATS CANVASS Library (AID 1347392)
Method in brief: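 Luminescent dead-cell protease readout (AAF-aminoluciferin, 15 min, room temperature) after 5 h compound treatment of HepG2 cells (2000/well, pre-attached 18 h). Eleven concentrations.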

[18] = Vero-766 cells viability qHTS against the NCATS CANVASS Library: Counterscreen for Zika virus inhibition assay (AID 1347394)
Method in brief: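 Uninfected Vero 766 (African green monkey) cells, 1000/well, attached overnight, then exposed 72 h at 37C to compounds (11-point qHTS). Viability read by CellTiter-Glo luminescence; media-only wells served as 100% inhibition.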

[19] = qHTS for inhibitors of Wild type Zika virus screened against the NCATS CANVASS Library (AID 1347396)
Method in brief: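 Using ATP-based luminescence (CellTiter Glo), this screen scores rescue of Vero 766 cells from wild-type Zika killing at 72 h post-infection. Compounds are tested in a concentration series.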

[20] = Viability qHTS for inhibitors of the SERCaMP assay screened against the NCATS CANVASS Library (AID 1347400)
Method in brief: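 Measures loss of viability in SERCaMP reporter SH-SY5Y cells treated for 48 h with compounds; luminescent ATP detection by CellTiter-Glo.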

Measured: Potency

Sequence of Nuclear receptor subfamily 1 group I member 3 (Homo sapiens) (Q14994 whole entry, looked up): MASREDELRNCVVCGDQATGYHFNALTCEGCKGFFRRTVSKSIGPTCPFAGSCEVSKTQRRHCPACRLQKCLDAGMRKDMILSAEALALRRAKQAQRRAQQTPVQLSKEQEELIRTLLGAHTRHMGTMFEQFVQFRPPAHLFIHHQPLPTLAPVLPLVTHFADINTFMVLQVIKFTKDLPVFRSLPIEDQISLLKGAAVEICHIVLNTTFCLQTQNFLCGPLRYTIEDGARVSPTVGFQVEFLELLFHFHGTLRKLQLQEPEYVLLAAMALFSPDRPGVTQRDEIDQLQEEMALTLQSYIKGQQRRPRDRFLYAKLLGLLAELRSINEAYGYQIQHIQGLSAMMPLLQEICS

C/C=C1/CN2CC[C@]34C(=Nc5ccccc53)[C@@H]2C[C@@H]1[C@H]4C(=O)OC
inactive: [1] | [2] | [3] | [4] | [5] | [6] | [7] | [8] | [9] | [10] | [11] | [12] | [13] | [14] | [15] | [16] | [17] | [18] | [19] | [20]

CN1C(=O)[C@]23CC4C(C)(C)[C@@]5(C[C@@]41CN2CC[C@@]3(C)O)C(=O)Nc1c5ccc2c1OC=CC(C)(C)O2 (stereo not given in full)
inactive: [1] | [2] | [3] | [4] | [5] | [6] | [7] | [8] | [9] | [10] | [11] | [12] | [13] | [14] | [15] | [16] | [17] | [18] | [19] | [20]
